Several values for one entry are separate records, joined by “and”; a condition that tells them apart may be missing. Equal values may be shown once. The panel holds about 83,000 compounds, 20% with a hit somewhere; the sample as a whole holds those more often.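 Cell lines were cultured in 96-well plates, exposed to a single compound concentration, and assessed for percent growth 48 hours later.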 Activity calls are given as the source filed them. How the source made its calls: active means growth percent below 10; inactive means the rest.
Key:
Assay in all cases: NCI-60 one-dose screen, 48 h (100 = growth as untreated, 0 = no growth, -100 = all killed)
Details in all cases: 10 µM unless noted
HCT-15 colon = tested on: HCT-15 colon
HT29 colon = tested on: HT29 colon
SNB-75 CNS = tested on: SNB-75 CNS
SNB-19 CNS = tested on: SNB-19 CNS
U251 CNS = tested on: U251 CNS
PC-3 prostate = tested on: PC-3 prostate
SK-MEL-5 melanoma = tested on: SK-MEL-5 melanoma
UACC-62 melanoma = tested on: UACC-62 melanoma
LOX IMVI melanoma = tested on: LOX IMVI melanoma
SK-MEL-28 melanoma = tested on: SK-MEL-28 melanoma

Measured: growth

CCCCCCCCCC(=O)NC(C)(C)C(=O)N1CCC[C@H]1C(=O)N[C@@H](CC(C)C)C(=O)N[C@@](C)(CC)C(=O)N[C@@H](CCC(N)=O)C(=O)N[C@H](CCC(N)=O)C(=O)NC(C)(C)C(=O)NC(C)(C)C(=O)N[C@@H](CCC(N)=O)C(=O)N[C@H](CC(C)C)C(=O)N[C@H](CO)CC(C)C
-79.6% (active) and 23.1% (inactive): HCT-15 colon
active: HT29 colon -51.5% and -46.3% | SNB-75 CNS -66.3% and -94% | SNB-19 CNS -96.3% and -99% | U251 CNS -92% and -81.5% | PC-3 prostate -94.1% and -55.4% | SK-MEL-5 melanoma -96.7% and -93.7% | UACC-62 melanoma -96.7% and -91.7% | LOX IMVI melanoma -91.5% and -88.4% | SK-MEL-28 melanoma -97.9% and -99.9%

COc1ccc(OC)c(CCn2cncc2-c2c[nH]c3ccc(Cl)cc23)c1
inactive: HCT-15 colon 32.8% | HT29 colon 10.1% | SNB-75 CNS 21.4% | SNB-19 CNS 60.4% | U251 CNS 47.1% | PC-3 prostate 39.1% | UACC-62 melanoma 40.7% | LOX IMVI melanoma 47.3% | SK-MEL-28 melanoma 67.7%
active: SK-MEL-5 melanoma -19.8%

Cc1csc(/N=C(N)/N=C(\N)c2cccs2)n1
inactive: HCT-15 colon 100% | HT29 colon 116% | SNB-75 CNS 94.3% | SNB-19 CNS 103% | U251 CNS 97% | PC-3 prostate 92.3% | SK-MEL-5 melanoma 99.5% | UACC-62 melanoma 94.7% | LOX IMVI melanoma 104% | SK-MEL-28 melanoma 117%

Cn1ncc2ncc(-c3ccc4ncc(C#N)c(N5CCc6cc(F)c(Cl)cc65)c4c3)cc21
inactive: HCT-15 colon 23.2% | HT29 colon 41.4% | SNB-19 CNS 51.6% | U251 CNS 48.6% | PC-3 prostate 26% | SK-MEL-5 melanoma 39.5% | UACC-62 melanoma 20.8% | LOX IMVI melanoma 19.3% | SK-MEL-28 melanoma 48.4%
active: SNB-75 CNS -1.84%

Oc1ccc(-c2nc3ccc(/C(=N\N=C\c4ccc(Cl)cc4)c4ccccc4)cc3[nH]2)cc1
inactive: HCT-15 colon 71.1% | HT29 colon 75.4% | SNB-75 CNS 93.4% | SNB-19 CNS 91.7% | U251 CNS 86.6% | PC-3 prostate 52.9% | SK-MEL-5 melanoma 84.1% | UACC-62 melanoma 84.1% | LOX IMVI melanoma 57.4% | SK-MEL-28 melanoma 91%

Cc1ccc(S(=O)(=O)NCCCNc2nc(Nc3ccc(N4CCN(C)CC4)cc3)nc3ccsc23)cc1
inactive: SNB-75 CNS 88.5% | SNB-19 CNS 58.7% | PC-3 prostate 63.5%
active: HCT-15 colon 3% | HT29 colon -61.8% | U251 CNS 6.58% | SK-MEL-5 melanoma -84.1% | UACC-62 melanoma -48.3% | LOX IMVI melanoma -77.6% | SK-MEL-28 melanoma -84.5%

CCOC(=O)c1c(NC(=O)c2cccc(C(F)(F)F)c2)sc2c1CCC(=O)C2
inactive: HCT-15 colon 18.9% | HT29 colon 65.4% | SNB-75 CNS 31.6% | SNB-19 CNS 21.4% | SK-MEL-5 melanoma 38% | UACC-62 melanoma 30.9% | SK-MEL-28 melanoma 89.2%
active: U251 CNS 3.77% | PC-3 prostate 3.56% | LOX IMVI melanoma 9.07%

CSc1ccc(/C(=N/N=C(N)N)c2ccc(Cl)cc2)cc1
active: HCT-15 colon 3.54% | HT29 colon -30.1% | SNB-75 CNS 1.16% | U251 CNS -13.5% | PC-3 prostate 8.76% | SK-MEL-5 melanoma -0.967% | UACC-62 melanoma 7.53% | LOX IMVI melanoma -42.5%
inactive: SNB-19 CNS 19.6% | SK-MEL-28 melanoma 48.8%

O=C1CSC(c2cn(-c3ccccc3)nc2-c2ccc(Cl)cc2)N1c1ccccc1 (stereo not given)
inactive: HCT-15 colon 101% | HT29 colon 106% | SNB-75 CNS 99.9% | SNB-19 CNS 112% | U251 CNS 106% | PC-3 prostate 99.7% | SK-MEL-5 melanoma 99.4% | UACC-62 melanoma 99% | LOX IMVI melanoma 100% | SK-MEL-28 melanoma 118%

CCCCCN1C(=O)/C(=c2\sc3n(c2=O)C2C(NN=3)N(CC)C(=O)N2CC)c2cccc(C)c21 (stereo not given)
inactive: HCT-15 colon 19.9% | HT29 colon 37.9% | SNB-75 CNS 20.5% | SNB-19 CNS 53.1% | U251 CNS 61% | PC-3 prostate 40% | SK-MEL-5 melanoma 45.5% | UACC-62 melanoma 35.4% | LOX IMVI melanoma 37.9% | SK-MEL-28 melanoma 62.4%

C#Cc1nc(C(=O)NCCCCCCC(=O)NO)cs1
active: HT29 colon 5.53% | SNB-75 CNS -65.2% | U251 CNS 6.04% | SK-MEL-5 melanoma -55.9% | UACC-62 melanoma -63.1% | LOX IMVI melanoma -84.6% | SK-MEL-28 melanoma -53.1%
inactive: HCT-15 colon 41.3% | SNB-19 CNS 30.6% | PC-3 prostate 14.3%

O=S1SC(c2ccccc2)=NN1c1cc(F)cc(F)c1 (stereo not given)
inactive: HCT-15 colon 28.7% | HT29 colon 98.9% | SNB-75 CNS 74.9% | SNB-19 CNS 49.8% | U251 CNS 20.3% | PC-3 prostate 13.3% | SK-MEL-5 melanoma 50.4% | UACC-62 melanoma 29.1% | LOX IMVI melanoma 38.1% | SK-MEL-28 melanoma 46.4%

CC[C@]12CC(C(=O)OC)=C3Nc4ccccc4[C@@]34CCN(C14)[C@@H]1c3cc4c(cc3O[C@@H]1[C@H]2O)NC1=C(C(=O)OC)C[C@@]2(CC)C3N(CC[C@@]143)C[C@H]1O[C@H]12 (stereo not given in full)
active: HCT-15 colon 3.59% | SNB-75 CNS -4.96% | SK-MEL-5 melanoma -75.7% | UACC-62 melanoma 8.9% | LOX IMVI melanoma -64.6%
inactive: HT29 colon 12.2% | SNB-19 CNS 14.2% | U251 CNS 19.2% | PC-3 prostate 10.1% | SK-MEL-28 melanoma 20.7%

CC1=C(C)C(=O)C(Nc2cccc(C(=O)OC(C)(C)C)c2)=C(Cl)C1=O
inactive: HCT-15 colon 80.2% | HT29 colon 98.2% | SNB-75 CNS 58.4% | SNB-19 CNS 91.5% | U251 CNS 88.5% | PC-3 prostate 76.9% | SK-MEL-5 melanoma 98.1% | UACC-62 melanoma 93.4% | LOX IMVI melanoma 62.6% | SK-MEL-28 melanoma 104%

CCc1cc(OC(=O)N2CCC(N3CCCCC3)CC2)ccc1Nc1cc(-c2ccc(-n3cccn3)cc2)[nH]n1
inactive: SNB-75 CNS 97.3% | SNB-19 CNS 69.2% | U251 CNS 55.8% | PC-3 prostate 74.1% | SK-MEL-5 melanoma 60.2% | UACC-62 melanoma 89.5%
active: HCT-15 colon -44.6% | HT29 colon -19.3% | LOX IMVI melanoma -92% | SK-MEL-28 melanoma -60.7%

C(=N\Nc1nc(N/N=C/c2ccc3c(c2)OCO3)nc(N2CCCCC2)n1)/c1ccc2c(c1)OCO2
inactive: HCT-15 colon 33.8% | HT29 colon 38.2% | SNB-75 CNS 113% | SNB-19 CNS 80.3% | U251 CNS 81.4% | PC-3 prostate 73.6% | SK-MEL-5 melanoma 96.8% | UACC-62 melanoma 102% | LOX IMVI melanoma 47.9% | SK-MEL-28 melanoma 109%

C#C[C@]1(O)CC[C@H]2[C@@H]3CC=C4c5sc(Nc6ccc(C)cn6)nc5CC[C@]4(C)[C@H]3CC[C@@]21C
active: HCT-15 colon -45.6% | HT29 colon 1.03% | SNB-75 CNS -12.2% | SNB-19 CNS -21.2% | U251 CNS -1.79% | PC-3 prostate -27.3% | SK-MEL-5 melanoma -93.1% | UACC-62 melanoma -24.8% | LOX IMVI melanoma -61.7% | SK-MEL-28 melanoma -72.4%

CN1CCN(c2ccc(Nc3nc(NCCCNS(=O)(=O)c4ccc(F)cc4)c4sccc4n3)cc2)CC1
active: LOX IMVI melanoma -5.7% | SK-MEL-28 melanoma -42.9%
inactive: HCT-15 colon 25.5% | HT29 colon 11.4% | SNB-75 CNS 78.5% | SNB-19 CNS 74.5% | U251 CNS 15.7% | PC-3 prostate 60.5% | SK-MEL-5 melanoma 20.5% | UACC-62 melanoma 21.1%

O=c1oc2ccc(-c3ccc(F)cc3F)cc2c(=O)n1-c1ccc(Br)cc1F
inactive: HCT-15 colon 47.4% | HT29 colon 109% | SNB-75 CNS 73.9% | SNB-19 CNS 71.7% | U251 CNS 64% | PC-3 prostate 78.9% | SK-MEL-5 melanoma 15% | UACC-62 melanoma 21.1% | LOX IMVI melanoma 88.2% | SK-MEL-28 melanoma 77.3%

CC(=C(c1ccc(OCCN(C)C)cc1)c1ccc(OCCN(C)C)cc1)c1ccc(Cl)cc1
active: HCT-15 colon -79.7% | HT29 colon -67.3% | SNB-75 CNS -20.2% | SNB-19 CNS -40.9% | U251 CNS -60.6% | PC-3 prostate -52.9% | SK-MEL-5 melanoma -95.9% | UACC-62 melanoma -67.6% | LOX IMVI melanoma -92.8% | SK-MEL-28 melanoma -82.6%

Clc1ccc2[nH]cc(-c3cncn3CCc3ccc4c(c3)OCO4)c2c1
inactive: HCT-15 colon 72% | HT29 colon 70.5% | SNB-75 CNS 73.8% | SNB-19 CNS 82.1% | U251 CNS 69.9% | PC-3 prostate 51% | SK-MEL-5 melanoma 33.8% | UACC-62 melanoma 62.3% | LOX IMVI melanoma 91.5% | SK-MEL-28 melanoma 93.5%

COc1ccc2c(c1)c(-c1nnc(N)nc1-c1c[nH]c3ccc(F)cc13)cn2C
inactive: HCT-15 colon 27.7% | HT29 colon 11.1% | SNB-75 CNS 24.3% | SNB-19 CNS 45.2% | U251 CNS 34.5% | PC-3 prostate 51.2% | SK-MEL-5 melanoma 35.4% | UACC-62 melanoma 35.9% | LOX IMVI melanoma 42.7% | SK-MEL-28 melanoma 67.5%

NC(=S)n1c(=O)n(-c2cccc(C(F)(F)F)c2)c(=O)c2cc(-c3ccc(F)cc3F)ccc21
active: HCT-15 colon 9.27% | SNB-75 CNS -24.9% | U251 CNS 9.68% | PC-3 prostate 0.986% | SK-MEL-5 melanoma -57.3% | UACC-62 melanoma -3.3% | LOX IMVI melanoma -46.5%
inactive: HT29 colon 37.4% | SNB-19 CNS 15.6% | SK-MEL-28 melanoma 23%

COc1ccc(-c2cc(-c3ccc(N(C)C)cc3)n3c(n2)nc2ccccc23)cc1
inactive: HCT-15 colon 50.7% | HT29 colon 54.1% | SNB-75 CNS 95.2% | SNB-19 CNS 67.2% | U251 CNS 40.5% | PC-3 prostate 28.1% | UACC-62 melanoma 48.2% | LOX IMVI melanoma 66.3% | SK-MEL-28 melanoma 77%
active: SK-MEL-5 melanoma 3.05%

COc1ccc(/C=N/NC(=O)CSc2nc(-c3cnccn3)cc(-c3cccs3)c2C#N)cc1OC
inactive: HCT-15 colon 89.1% | HT29 colon 60.9% | SNB-75 CNS 81.9% | SNB-19 CNS 78.1% | U251 CNS 21% | PC-3 prostate 80.8% | SK-MEL-5 melanoma 34.8% | UACC-62 melanoma 19.8% | LOX IMVI melanoma 59.9% | SK-MEL-28 melanoma 98.2%

N#Cc1c(-c2cccs2)cc(-c2cnccn2)nc1SCC(=O)N/N=C/c1ccncc1
inactive: HCT-15 colon 106% | HT29 colon 109% | SNB-75 CNS 99.3% | SNB-19 CNS 101% | U251 CNS 105% | PC-3 prostate 96.4% | SK-MEL-5 melanoma 101% | UACC-62 melanoma 91.4% | LOX IMVI melanoma 101% | SK-MEL-28 melanoma 112%

— PubChem BioAssay (NCI)
